Results reported in PubChem BioAssay AID1159580 (chemical genetic matrix, 2015).
Among all 5,500 compounds or so, about 2,000 (36%) were called active. About 18% were inconclusive and are not listed. Cut-off read from the data, not from the text of the source: active = normalized growth mostly below about 0.91 (no sharp cut-off); inconclusive = no clear call, values can overlap the other calls; inactive = mostly above about 0.92. The list shows a part of the results.

Assay: chemical genetic growth profiling, strain panel (AID 1159580);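 note: tested at 20 µM; growth read once vehicle control cultures reached saturation at 30 °C; 1 = growth at the plate median or of vehicle wells; lower values mean less growth of the strain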
Conditions: growth OD

Measured: normalized growth

C[C@H](COc1ccccc1)N[C@H](C)[C@H](O)c1ccc(O)cc1
inactive: S. cerevisiae deletion strains, locus YJR043C, strain POL32, stronger effect = lower value 1.04 | S. cerevisiae deletion strains, locus YJR066W, strain TOR1, stronger effect = lower value 0.946 | S. cerevisiae deletion strains, locus YKL009W, strain mrt4, stronger effect = lower value 0.99 | S. cerevisiae deletion strains, locus YKL068W, stronger effect = lower value 0.989 | S. cerevisiae deletion strains, locus YKL085W, strain MDH1 (second series), stronger effect = lower value 0.977 | S. cerevisiae deletion strains, locus YKL085W, strain MDH1, stronger effect = lower value 0.977 | S. cerevisiae deletion strains, locus YKL160W, strain elf1, stronger effect = lower value 0.983 | S. cerevisiae deletion strains, locus YKL190W, strain CNB1, stronger effect = lower value 1 | S. cerevisiae deletion strains, locus YKR001C, strain vps1, stronger effect = lower value 1.01 | S. cerevisiae deletion strains, locus YKR026C, strain gcn3, stronger effect = lower value 0.993 | S. cerevisiae deletion strains, locus YKR091W, strain srl3, stronger effect = lower value 0.995 | S. cerevisiae deletion strains, locus YLL001W, strain dnm1, stronger effect = lower value 0.966 | S. cerevisiae deletion strains, locus YLL026W, stronger effect = lower value 1.01 | S. cerevisiae deletion strains, locus YLL041C, strain sdh2, stronger effect = lower value 0.993 | S. cerevisiae deletion strains, locus YLR027C, strain aat2, stronger effect = lower value 1.01 | S. cerevisiae deletion strains, locus YLR039C, strain RIC1, stronger effect = lower value 0.898 | S. cerevisiae deletion strains, locus YLR058C, strain SHM2, stronger effect = lower value 0.987 | S. cerevisiae deletion strains, locus YLR102C, strain apc9, stronger effect = lower value 0.99 | S. cerevisiae deletion strains, locus YLR113W, strain HOG1, stronger effect = lower value 0.962 | S. cerevisiae deletion strains, locus YLR221C, strain rsa3, stronger effect = lower value 0.974 | S. cerevisiae deletion strains, locus YLR258W, strain gsy2, stronger effect = lower value 0.997 | S. cerevisiae deletion strains, locus YLR262C, strain YPT6 (second series), stronger effect = lower value 0.929 | S. cerevisiae deletion strains, locus YLR262C, strain YPT6, stronger effect = lower value 1.04 | S. cerevisiae deletion strains, locus YLR268W, strain sec22, stronger effect = lower value 0.999 | S. cerevisiae deletion strains, locus YLR320W, strain mms22, stronger effect = lower value 0.97 | S. cerevisiae deletion strains, locus YLR330W, strain CHS5, stronger effect = lower value 0.988 | S. cerevisiae deletion strains, locus YLR342W, strain FKS1 (second series), stronger effect = lower value 1.01 | S. cerevisiae deletion strains, locus YLR342W, strain FKS1, stronger effect = lower value 0.997 | S. cerevisiae deletion strains, locus YLR357W, strain rsc2, stronger effect = lower value 0.95 | S. cerevisiae deletion strains, locus YLR370C, strain arc18, stronger effect = lower value 0.994 | S. cerevisiae deletion strains, locus YLR371W, strain rom2, stronger effect = lower value 0.98 | S. cerevisiae deletion strains, locus YLR384C, strain iki3, stronger effect = lower value 1 | S. cerevisiae deletion strains, locus YLR418C, strain cdc73, stronger effect = lower value 1.01 | S. cerevisiae deletion strains, locus YML016C, strain PPZ1, stronger effect = lower value 0.986 | S. cerevisiae deletion strains, locus YML032C, strain rad52, stronger effect = lower value 0.999 | S. cerevisiae deletion strains, locus YML120C, strain ndi1, stronger effect = lower value 0.985 | S. cerevisiae deletion strains, locus YML124C, strain tub3, stronger effect = lower value 0.983 | S. cerevisiae deletion strains, locus YMR058W, strain fet3, stronger effect = lower value 0.988 | S. cerevisiae deletion strains, locus YMR078C, strain ctf18, stronger effect = lower value 0.985 | S. cerevisiae deletion strains, locus YMR125W, strain sto1, stronger effect = lower value 0.984 | S. cerevisiae deletion strains, locus YMR129W, stronger effect = lower value 0.99 | S. cerevisiae deletion strains, locus YMR205C, strain PFK2, stronger effect = lower value 0.974 | S. cerevisiae deletion strains, locus YMR223W, strain ubp8, stronger effect = lower value 0.96 | S. cerevisiae deletion strains, locus YMR231W, strain pep5, stronger effect = lower value 1 | S. cerevisiae deletion strains, locus YMR307W, strain GAS1, stronger effect = lower value 1.05 | S. cerevisiae deletion strains, locus YNL067W, strain RPL9B, stronger effect = lower value 1 | S. cerevisiae deletion strains, locus YNL071W, strain lat1, stronger effect = lower value 1.01 | S. cerevisiae deletion strains, locus YNL128W, strain TEP1, stronger effect = lower value 0.979 | S. cerevisiae deletion strains, locus YNL183C, strain NPR1, stronger effect = lower value 0.95 | S. cerevisiae deletion strains, locus YNL209W, strain ssb2, stronger effect = lower value 0.994 | S. cerevisiae deletion strains, locus YNL233W, strain BNI4, stronger effect = lower value 0.979 | S. cerevisiae deletion strains, locus YNL248C, strain rpa49, stronger effect = lower value 0.985 | S. cerevisiae deletion strains, locus YNL250W, strain rad50, stronger effect = lower value 0.977 | S. cerevisiae deletion strains, locus YNL271C, strain bni1, stronger effect = lower value 0.993 | S. cerevisiae deletion strains, locus YNL298W, strain CLA4, stronger effect = lower value 0.989 | S. cerevisiae deletion strains, locus YNL307C, strain MCK1, stronger effect = lower value 0.988 | S. cerevisiae deletion strains, locus YNL322C, strain KRE1 (second series), stronger effect = lower value 0.998 | S. cerevisiae deletion strains, locus YNR049C, strain mso1, stronger effect = lower value 0.991 | S. cerevisiae deletion strains, locus YNR052C, strain pop2, stronger effect = lower value 0.987 | S. cerevisiae deletion strains, locus YOL012C, strain htz1 1.14 | S. cerevisiae deletion strains, locus YOL147C, strain pex11, stronger effect = lower value 0.99 | S. cerevisiae deletion strains, locus YOR001W, strain rrp6, stronger effect = lower value 1.01 | S. cerevisiae deletion strains, locus YOR061W, strain CKA2, stronger effect = lower value 0.994 | S. cerevisiae deletion strains, locus YOR069W, strain VPS5, stronger effect = lower value 0.98 | S. cerevisiae deletion strains, locus YOR070C, strain gyp1, stronger effect = lower value 0.993 | S. cerevisiae deletion strains, locus YOR080W, strain dia2, stronger effect = lower value 1 | S. cerevisiae deletion strains, locus YOR083W, strain WHI5, stronger effect = lower value 0.987 | S. cerevisiae deletion strains, locus YOR106W, strain vam3, stronger effect = lower value 0.979 | S. cerevisiae deletion strains, locus YOR136W, strain idh2, stronger effect = lower value 0.999 | S. cerevisiae deletion strains, locus YOR144C, strain elg1, stronger effect = lower value 0.999 | S. cerevisiae deletion strains, locus YOR184W, strain ser1, stronger effect = lower value 1 | S. cerevisiae deletion strains, locus YOR231W, strain MKK1, stronger effect = lower value 0.948 | S. cerevisiae deletion strains, locus YOR265W, strain rbl2, stronger effect = lower value 1.01 | S. cerevisiae deletion strains, locus YOR270C, strain vph1, stronger effect = lower value 0.978 | S. cerevisiae deletion strains, locus YOR290C, strain snf2, stronger effect = lower value 0.938 | S. cerevisiae deletion strains, locus YOR316C, strain cot1, stronger effect = lower value 0.986 | S. cerevisiae deletion strains, locus YPL051W, strain arl3, stronger effect = lower value 0.982 | S. cerevisiae deletion strains, locus YPL055C, strain LGE1, stronger effect = lower value 0.965 | S. cerevisiae deletion strains, locus YPL078C, strain atp4, stronger effect = lower value 0.993 | S. cerevisiae deletion strains, locus YPL106C, strain sse1, stronger effect = lower value 0.948 | S. cerevisiae deletion strains, locus YPL240C, strain hsp82, stronger effect = lower value 1.01 | S. cerevisiae deletion strains, locus YPL256C, strain CLN2, stronger effect = lower value 0.926 | S. cerevisiae deletion strains, locus YPR119W, strain clb2, stronger effect = lower value 0.99 | S. cerevisiae deletion strains, locus YPR141C, strain kar3, stronger effect = lower value 0.975 | S. cerevisiae deletion strains, locus YPR163C, strain tif3, stronger effect = lower value 0.989 | S. cerevisiae deletion strains, locus YPR167C, strain met16, stronger effect = lower value 0.993 | S. cerevisiae deletion strains, strain wtn01, stronger effect = lower value 0.986 | S. cerevisiae strains, strain wild type, stronger effect = lower value 0.993
